Laboratory results as given in PubChem BioAssay AID1159580 (chemical genetic matrix, 2015).
Out of some 5,500 compounds screened, about 2,000 (36%) were called active. About 18% were inconclusive and are not listed. No stated cut-off is given here; in the data, active means normalized growth mostly below about 0.91 (no sharp cut-off); inconclusive means no clear call, values can overlap the other calls; inactive means mostly above about 0.92. This is one part of the list.

Experiment: chemical genetic growth profiling, strain panel (AID 1159580);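 further: tested at 20 µM; growth read once vehicle control cultures reached saturation at 30 °C; 1 = growth at the plate median or of vehicle wells; lower values mean less growth of the strain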
Details: S. cerevisiae deletion strains, growth OD

Measured: normalized growth

COP(=S)(OC)Oc1ccc(SC)c(C)c1
inactive: locus YAL013W, strain DEP1, hits give low values 1 | locus YAL021C, strain ccr4, hits give low values 1.07 | locus YAL026C, strain drs2, hits give low values 0.984 | locus YAL030W, strain snc1, hits give low values 1 | locus YBL061C, strain skt5, hits give low values 0.981 | locus YBR021W, strain FUR4, hits give low values 0.98 | locus YBR023C, strain chs3, hits give low values 0.973 | locus YBR171W, strain sec66, hits give low values 0.992 | locus YBR229C, strain ROT2, hits give low values 1.02 | locus YBR231C, strain swc5, hits give low values 1.03 | locus YBR279W, strain paf1, hits give low values 1.01 | locus YCL011C, strain gbp2, hits give low values 0.955 | locus YCL016C, strain dcc1, hits give low values 0.954 | locus YCL029C, strain bik1, hits give low values 0.988 | locus YCL069W, strain vba3, hits give low values 0.981 | locus YCR088W, strain abp1, hits give low values 1 | locus YDL005C, strain med2, hits give low values 1.01 | locus YDL035C, strain GPR1, hits give low values 1.01 | locus YDL040C, strain nat1, hits give low values 1 | locus YDL074C, strain BRE1, hits give low values 1.01 | locus YDL101C, strain DUN1, hits give low values 1.03 | locus YDL134C, strain PPH21, hits give low values 1.02 | locus YDL185W, strain tfp1, hits give low values 0.986 | locus YDL192W, strain arf1, hits give low values 0.989 | locus YDR001C, strain nth1, hits give low values 0.999 | locus YDR069C, strain doa4, hits give low values 1.02 | locus YDR101C, strain arx1, hits give low values 0.988 | locus YDR137W, strain rgp1, hits give low values 0.94 | locus YDR150W, strain NUM1, hits give low values 1.02 | locus YDR159W, strain sac3, hits give low values 0.919 | locus YDR162C, strain NBP2, hits give low values 1.01 | locus YDR297W, strain sur2, hits give low values 1.01 | locus YDR318W, strain mcm21, hits give low values 0.99 | locus YDR334W, strain swr1, hits give low values 1.01 | locus YDR335W, strain msn5, hits give low values 1.01 | locus YDR388W, hits give low values 0.991 | locus YDR392W, strain spt3, hits give low values 0.766 | locus YDR502C, strain sam2, hits give low values 1 | locus YEL003W, strain gim4, hits give low values 1 | locus YEL037C, strain rad23, hits give low values 1 | locus YEL061C, strain CIN8 (second series), hits give low values 1 | locus YEL061C, strain CIN8, hits give low values 1.01 | locus YER015W, strain faa2, hits give low values 0.995 | locus YER016W, strain bim1, hits give low values 0.978 | locus YER110C, hits give low values 0.986 | locus YER111C, strain swi4, hits give low values 1.01 | locus YER155C, strain BEM2 (second series), hits give low values 0.951 | locus YER155C, strain BEM2, hits give low values 1.02 | locus YER167W, strain BCK2, hits give low values 1 | locus YFR010W, strain ubp6, hits give low values 1.03 | locus YGL078C, strain dbp3, hits give low values 0.981 | locus YGL086W, strain mad1, hits give low values 0.991 | locus YGL167C, strain pmr1, hits give low values 0.993 | locus YGL173C, strain kem1, hits give low values 0.988 | locus YGL227W, strain vid30, hits give low values 1.01 | locus YGL240W, strain doc1, hits give low values 0.989 | locus YGL248W, strain PDE1, hits give low values 1.03 | locus YGL253W, strain hxk2, hits give low values 0.955 | locus YGR078C, strain PAC10, hits give low values 0.999 | locus YGR135W, strain pre9, hits give low values 0.987 | locus YGR229C, strain SMI1, hits give low values 0.984 | locus YGR252W, strain gcn5, hits give low values 0.922 | locus YHR013C, strain ard1, hits give low values 1.02 | locus YHR027C, strain rpn1, hits give low values 0.998 | locus YHR030C, strain SLT2, hits give low values 1.02 | locus YHR079C, strain IRE1 (second series), hits give low values 0.99 | locus YHR094C, strain hxt1, hits give low values 0.984 | locus YHR129C, strain ARP1, hits give low values 1.01 | locus YHR142W, strain chs7, hits give low values 0.912 | locus YHR200W, strain rpn10, hits give low values 0.977 | locus YIL066C, strain RNR3, hits give low values 1 | locus YIL073C, strain SPO22, hits give low values 0.954 | locus YIL125W, strain kgd1, hits give low values 0.996 | locus YIR030C, strain dcg1, hits give low values 0.988 | locus YJL092W, strain hpr5, hits give low values 0.992 | locus YJL095W, strain BCK1 (second series), hits give low values 0.97 | locus YJL095W, strain BCK1, hits give low values 0.983 | locus YJL115W, strain asf1, hits give low values 1.02 | locus YJL129C, strain trk1, hits give low values 0.958 | locus YJL134W, strain LCB3, hits give low values 1.02 | locus YJL154C, strain vps35, hits give low values 1.01 | locus YJL164C, strain tpk1, hits give low values 0.935 | locus YJL166W, strain qcr8, hits give low values 0.974 | locus YJL168C, strain set2, hits give low values 0.991 | locus YJL187C, strain SWE1 (second series), hits give low values 1.01 | locus YJR043C, strain POL32, hits give low values 1
active: locus YBR009C, strain hhf1, hits give low values 0.904 | locus YDR195W, strain ref2 1.2 [resistant]
